Assay outcomes (PubChem BioAssay)
BoNT F protease – BoNT F light chain protease inhibition; hit rate 0.22% among 360,000; Multiplex microsphere protease cleavage assay, flow cytometry; inhibition, % at 10 µM; in the data active = inhibition above about 35%, passing the limit was not always enough; inconclusive = no clear call, values can overlap the other calls; note: plate controls were buffer without enzyme for full effect and enzyme alone for no effect
Bead autofluor – compound fluorescence in toxin protease inhibitor counterscreen; compound autofluorescence counterscreen, microsphere flow cytometry; hits give high values; fluorescence intensity (no concentration beside the values); hit rate 3.1% among 360,000; AID 624483; in the data active = fluorescence intensity above about 16000; inconclusive = no clear call, values can overlap the other calls
BoNT-A LC inh2 – blocks Botulinum neurotoxin A light chain protease. AID 588499. multiplex microsphere protease substrate cleavage, flow cytometry. inhibition, % at 10 µM. hit rate 0.17% among 360,000; note: plate controls were buffer without enzyme for full effect and enzyme alone for no effect
BJeLR lethal – BJeLR cell viability loss. hit rate 0.17% among 300,000. AID 1554. inhibition, % (no concentration beside the values). BJeLR (HRASV12) viability, CellTiter-Glo ATP luminescence, 48 h; in the data active = inhibition above about 50%; inconclusive = no clear call, values can overlap the other calls
Anthrax LF inh2 – blocks Bacillus anthracis lethal factor protease; multiplex microsphere protease cleavage assay, LF; inhibition, % at 10 µM; hit rate 0.12% among 360,000; AID 588501; note: plate controls were buffer without enzyme for full effect and enzyme alone for no effect
Target sequence (P15917 whole entry, looked up): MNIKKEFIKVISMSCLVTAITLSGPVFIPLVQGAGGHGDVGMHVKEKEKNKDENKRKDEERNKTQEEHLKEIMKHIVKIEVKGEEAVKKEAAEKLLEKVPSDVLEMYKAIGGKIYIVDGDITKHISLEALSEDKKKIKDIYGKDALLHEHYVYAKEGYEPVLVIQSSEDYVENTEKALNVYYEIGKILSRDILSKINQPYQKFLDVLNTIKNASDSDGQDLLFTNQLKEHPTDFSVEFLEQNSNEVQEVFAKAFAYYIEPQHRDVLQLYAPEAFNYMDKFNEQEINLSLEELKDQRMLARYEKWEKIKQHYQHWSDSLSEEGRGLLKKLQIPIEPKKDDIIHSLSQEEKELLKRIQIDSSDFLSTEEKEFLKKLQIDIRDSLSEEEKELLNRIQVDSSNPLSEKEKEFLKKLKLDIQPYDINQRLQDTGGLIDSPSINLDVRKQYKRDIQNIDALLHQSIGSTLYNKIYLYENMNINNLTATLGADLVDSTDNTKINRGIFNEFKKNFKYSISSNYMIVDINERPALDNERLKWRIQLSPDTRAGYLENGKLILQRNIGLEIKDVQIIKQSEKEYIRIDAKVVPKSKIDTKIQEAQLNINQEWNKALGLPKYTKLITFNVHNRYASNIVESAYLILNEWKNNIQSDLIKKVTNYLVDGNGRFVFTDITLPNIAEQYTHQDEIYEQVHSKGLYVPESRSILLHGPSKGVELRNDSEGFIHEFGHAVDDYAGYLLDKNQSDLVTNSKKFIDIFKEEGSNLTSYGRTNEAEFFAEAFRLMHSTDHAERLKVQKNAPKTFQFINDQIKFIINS
The depositor's hits bear a star; ? = inconclusive; · = not tested or not shown. This is a sample that favours compounds with a hit; in the whole collection about 3.5% have one here. Cut-off read from the data, not from the text of the source, unless noted: active = inhibition above about 30%; inconclusive = no clear call, values can overlap the other calls; inactive = below that.

SMILES	BoNT F protease	Bead autofluor	BoNT-A LC inh2	BJeLR lethal	Anthrax LF inh2
CCOC(=O)c1c(C)nn(Cc2cccc(Cl)c2)c1N	-15	9884	0	-11	0
Cc1ccc(NC(=O)N(Cc2ccc3c(c2)OCO3)Cc2cc3cc4c(cc3[nH]c2=O)OCCO4)cc1	1	3089	0	-9	1
COC(=O)C1CCN(C2CN(Cc3ccc(C)cc3)S(=O)(=O)C2)CC1 (stereo unspecified)	-15	4127	0	·	-12
COc1ccc(-c2ccc(-c3nnn(CC(C)=O)n3)cc2)cc1	1	22673*	1	-1	-3
Cc1ccc2c(c1)c1c(n2C)C(C(N)=O)CCC1 (stereo unspecified)	-1	22355*	0	5	-3
O=c1c(O)c(-c2cccs2)oc2ccc(Cl)cc12	16	9623	35*	1	32*
O=S(=O)(Cc1ccccc1)N1CCc2ccccc2C1	-5	26161*	?	-2	-2
CC(=O)Nc1cccc(NC(=O)CCn2cnc3cc(C)c(C)cc32)c1	-2	22641*	0	7	-2
Cn1nnnc1SCC(=O)Nc1cc(C(=O)O)cc(C(=O)O)c1	-5	17115*	?	-7	2
Cc1ccc(Cc2c(-c3cccc(Cl)c3)nc3cc(C)c(Br)c(C)n23)cc1	-9	5438	0	·	2
COc1cc(OC)cc(C(=O)NC(C(=O)Nc2ccc3nc(C)sc3c2)C(C)C)c1 (stereo unspecified)	0	7926	0	·	-10
Cc1cc(CNC[C@H]2O[C@@H](n3cnc4c(N)ncnc43)[C@H](O)[C@@H]2O)no1	0	3492	0	·	-2
CCC(C(=O)NC1CCCC1)N(C(=O)Cn1nnc(-c2ccc(OC)c(OC)c2)n1)C1CCCCC1 (stereo unspecified)	1	16428*	0	-8	1
O=C(/C=C/c1ccc(-c2ccccc2[N+](=O)[O-])o1)c1ccc(Br)cc1	7	21485*	?	-1	22
O=C(Nc1ccc(-c2nc3ccccc3o2)cc1)C1CCCO1 (stereo unspecified)	3	19183*	2	0	1
O=C1NC(=O)C2(Cc3ccccc3N3CCOCC32)C(=O)N1c1ccccc1 (stereo unspecified)	0	22770*	1	16	-1
CC1CC(C)CN(C(=O)COC(=O)c2ccc3c(c2)OCCO3)C1 (stereo unspecified)	2	3706	0	·	0
CCn1c(NC(=O)c2cccs2)c(-c2cccs2)c(=O)c2ccccc21	4	20705*	?	0	1
CC(C)CC1C(=O)N(Cc2cn(CCC3OCCCO3)nn2)CCS(=O)(=O)N1Cc1ccc(-c2ccc(Cl)nc2)cc1 (stereo unspecified)	-4	2887	0	·	-5
CCCOc1ccc(/C=C/C(=O)Nc2ccc([N+](=O)[O-])cc2C)cc1	17	4708	0	5	1
Cc1c(Br)ccc(NC(=O)CCN2C(=O)C3C4CCC(C4)C3C2=O)c1C (stereo unspecified)	-1	23010*	?	-1	-5
Cc1ccc(S(=O)(=O)NC(=O)C2(C)CCN2C(=O)CCc2ccc(Cl)cc2Cl)nc1 (stereo unspecified)	-6	3901	0	·	3
O=c1[nH]cnc2c1sc(=S)n2-c1ccccc1	2	22624*	2	3	-2
CN(c1ccccc1)C(c1ccc(F)cc1)c1nnnn1CC1CCCO1 (stereo unspecified)	-2	16681*	0	-2	-1
O=C(CSc1ccccn1)N1CCN(c2ccccc2)CC1	-2	16913*	-3	4	-2
SMILES	BoNT F protease	Bead autofluor	BoNT-A LC inh2	BJeLR lethal	Anthrax LF inh2
CC(OC(=O)c1ccc(S(C)(=O)=O)c([N+](=O)[O-])c1)C(=O)NC1C2CC3CC(C2)CC1C3 (stereo unspecified)	3	2831	0	·	0
O=C(NCCOC(=O)c1ccccc1C(=O)OCCNC(=O)c1cccnc1)c1cccnc1	11	19258*	6	0	-12
Cc1ccc(C(OCCN(C)C)c2cccc(C(F)(F)F)c2)cc1 (stereo unspecified)	-1	2112	0	13	0
O=C(O)C1C2CCCCC2=C2CCCCC2C1C(=O)Nc1nccs1 (stereo unspecified)	-8	2889	0	·	-4
N#Cc1ccc(CN2CCN(C(=O)c3ccccc3)CC2)c(Cl)c1	-7	21609*	?	-19	-4
COC(=O)CNC(=O)c1c(-c2ccccc2Cl)noc1C	-1	2239	0	-14	1
CCCCOc1ccc(C(O)(CCC)CCN2CCOCC2)cc1 (stereo unspecified)	-4	2014	1	1	1
O=C(Nc1ccn(Cc2ccccc2F)n1)c1ccc(COc2cc(Cl)ccc2Cl)o1	-17	11595	-1	2	-7
Cc1ccc2c(c1)N(Cc1ccccn1)C(=O)C(C)O2 (stereo unspecified)	-5	24586*	-4	12	-2
CC(N=Cc1c(O)[nH]c(=O)[nH]c1=O)c1ccccc1 (stereo unspecified)	-8	17759*	-3	8	-4
O=c1[nH]c(=S)n(CCC2=CCCCC2)c(O)c1C=NCc1cccnc1	-5	24166*	?	4	-8
O=C1CC(c2ccccc2)CC(O)=C1C=NCCN1CCN(C(=O)Nc2ccccc2)CC1 (stereo unspecified)	3	22422*	1	-2	-2
COc1ccc(C(=O)c2cn[nH]c2-c2cc(Cl)ccc2O)cc1	2	16806*	-1	8	0
C=CCOC(=O)C1=C(C)Nc2nnnn2C1c1cccs1 (stereo unspecified)	6	17729*	7	-2	-12
O=C(CCCc1ccccc1)NCCCN1CCOCC1	4	22241*	2	1	3
CC(C)NC(=O)C1(C)CCN1C(=O)c1cccc(F)c1 (stereo unspecified)	-1	3757	0	·	2
CCc1nc2c(OCc3ccc(C(F)(F)F)cc3)cccn2c1N(C=O)Cc1ccc(OC)cc1	-1	3590	0	·	1
CC(Oc1cc2oc(=O)c3c(c2cc1Cl)CCC3)C(=O)NCCCn1ccnc1 (stereo unspecified)	-2	5368	-1	0	-1
Cc1ccc(C(c2nnnn2CC2CCCO2)N2CCN(Cc3ccccc3)CC2)cc1 (stereo unspecified)	-4	4644	-1	2	-3
CC(C)[C@H](NS(=O)(=O)c1ccccc1)C(=O)Nc1nccs1	0	3752	0	·	4
C=CCOc1ccc2nc(NC(=O)OC)[nH]c2c1	-4	23127*	0	44	0
O=C(OCc1ccc(F)cc1)c1cccnc1Cl	2	5522	1	-12	1
CCOC(=O)N=Nc1c(O)n(CC(=O)OC)c2ccccc12	0	1938	0	-7	3
CCOc1ccc2c(C)c(C(=O)O)oc2c1OCC	-14	3949	-1	0	1
COC(=O)COn1c(-n2nc(C)cc2C)nc2ccccc2c1=O	-2	22312*	-1	2	-5
SMILES	BoNT F protease	Bead autofluor	BoNT-A LC inh2	BJeLR lethal	Anthrax LF inh2
Cc1cc(C)nc(SCC(=O)Nc2ccc(S(=O)(=O)NCCO)cc2)n1	-1	23188*	1	-9	0
CCOC(=O)c1sc(NC(=O)c2cc3ccccc3o2)nc1C	1	4428	0	-14	0
O=C(/C=C/c1ccccc1)NCc1ccco1	3	4277	1	1	-9
CCCN(CC(=O)Nc1ccccc1C)C(=O)c1ccc(N2CCCC(C)C2)c([N+](=O)[O-])c1 (stereo unspecified)	-8	6585	-1	·	-3
CC(/C=N/NC(=O)c1cc(-c2ccncc2)nc2ccccc12)=C\c1ccco1	-1	16302*	1	14	-6
CCCOC(=O)c1cc(-c2ccc(/C=C3/C(=O)N(C)C(=O)C(C#N)=C3C)o2)ccc1Cl	-2	22120*	-2	·	0
